aSyn 5UTR inh: MLPCN primary screen, SNCA 5' untranslated region; alpha-synuclein 5'UTR reporter, inhibitor activity; inhibition, % (tested at 7.5 µM); 300,000 compounds, 0.82% hits; in the data active = inhibition above about 60%; inconclusive = no clear call, values can overlap the other calls;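 also: H4 neuroglioblastoma cells stably carrying SNCA 5'UTR luciferase fusion; 0% = DMSO wells and 100% = positive control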
IEC-6 tox: counter-screen for KLF5 inhibitors: cytotoxicity in IEC-6 cells | inhibition, % at 5 µM | IEC-6 cytotoxicity, luminescence viability | AID 1825 | 290,000 compounds, 0.78% hits; in the data active = inhibition above about 22%;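 also: 0% = plate median of test compound wells and 100% = cytotoxic reference compound wells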
CSC inhib: cancer stem cell inhibition | cancer stem cell-like cells viability, luminescence | inhibition, % at 7.5 µM | 300,000 compounds, 1.1% hits | AID 2717; in the data active = inhibition above about 75%; inconclusive = no clear call, values can overlap the other calls; tested in HMLE shEcad cells
KLF5 inhibitor: inhibitors of KLF5 expression; DLD-1 KLF5 promoter-luciferase reporter, luminescence; inhibition, % at 5 µM; 290,000 compounds, 0.23% hits;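 active = inhibition above a per-plate limit of that plate's mean compound inhibition plus 3 SD, cut at about 60% in these data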;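 also: 0% = DMSO wells and 100% = LY294002 at 200 µM; higher means less KLF5 promoter-driven luciferase light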
SKKanGAS inh: inhibitors of SKKanGAS S. pyogenes growth in kanamycin (SK-promoter or general growth effect). BacTiter-Glo, 6 h. inhibition, % at 7.5 µM. 300,000 compounds, 1.3% hits;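 active = mean replicate score, as percent of positive control median, at least 50; inconclusive = mean below 50 but one replicate at or above 50; inactive = mean and every replicate below 50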;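 also: strain carries kanamycin resistance gene driven by streptokinase promoter and grows in 40 µg/ml kanamycin; loss of luminescence reflects streptokinase promoter inhibition or plain growth inhibition; 0% = median of DMSO wells and 100% = positive control at its reference dose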
* hit, by the source's call; ? = inconclusive; nt = no result shown; ! = a repeat was not active. This is a sample that favours compounds with a hit; in the whole collection about 3% have one here.

SMILES	aSyn 5UTR inh	IEC-6 tox	CSC inhib	KLF5 inhibitor	SKKanGAS inh
O=[N+]([O-])c1cc(S(=O)(=O)C(F)(F)F)ccc1N1CCN(c2ccccc2)CC1	8.7	-4.6	6.6	-7.9	10.0
On1nnc2c3ccccc3c3ccccc3c21	6.0	-0.6	nt	-2.1	-2.0
O=C1c2cccc3c([N+](=O)[O-])ccc(c23)C(=O)N1CCc1ccccn1	-22.8	0.6	69.8	3.1	48.4
COc1cc(COCC(O)CN2CCN(CCN3C(=O)c4cccc5cccc(c45)C3=O)CC2)cc(OC)c1OC (stereo not given)	-15.3	-1.3	-20.8	-3.4	-5.7
Cc1cccc(C)c1NC(=O)CSc1nc(-c2ccco2)cc(C(F)(F)F)n1	-32.0	-3.1	45.4	20.6	2.1
Cc1ccc(NC(=O)Cn2nnc(-c3ccccc3NC(=O)c3cccs3)n2)cc1	67.2*	7.0	-10.0	-14.1	31.2
O=c1cc(N2CCCCC2)c(-c2ccccc2)nn1Cc1c(Cl)cccc1Cl	53.9	-2.8	104.2*	-66.1	107.1*
O=C(O)CCSc1nnc(-c2ccc3c(c2)OCO3)o1	66.7*	5.7	2.2	2.3	-6.4
O=C(NC1CCN(Cc2ccccc2)CC1)c1ccccc1	-17.4	-4.0	nt	-4.2	-0.2
CCOc1cc(/C=C/c2ccc3cccc([N+](=O)[O-])c3n2)cc(Cl)c1O	12.8	-0.8	58.7	6.2	7.1
CC(C)C[C@H]1CN=C(Nc2ccccc2)N1CC1CCCC1	-6.7	4.4	-4.2	-25.4	0.4
CCNc1nc(SCCOc2ccc(C)cc2)nc(N(C)C)n1	28.6	-1.6	52.5	-14.9	1.8
COc1ccc(C(=O)NNc2ccccc2)cc1OC	30.2	1.9	82.9*	-5.8	nt
O=c1[nH]c(CN2CCN(c3ccccc3O)CC2)nc2scc(-c3ccccc3Cl)c12	26.9	2.1	4.5	7.0	15.6
O=C(Nc1ccc(NC(=O)c2cc3ccccc3o2)cc1)c1ccc2c(c1)OCCO2	71.5*	-2.8	1.8	-9.5	5.9
CC(/C=C/c1ccco1)=N\NC(=O)c1cc(C)[nH]n1	-10.7	-4.3	1.5	-33.2	1.5
Cc1cc(C)c(S(=O)(=O)/N=C2/C=C(Sc3ncn[nH]3)C(=O)c3ccccc32)cc1C	nt	13.6	103.2*	-0.9	nt
BrC(=C\c1ccccc1)/C=N/Nc1ccc2nncn2n1	-14.2	10.6	-4.0	-0.2	1.3
CCOC(=O)C(C)Oc1cccc2c(=O)n(CC(=O)NCc3ccc(F)cc3)ccc12 (stereo not given)	68.2*	9.9	44.7	34.3	-6.3
CSc1cccc(NC(=O)c2cnn3ccccc23)c1	-99.9	-1.5	-4.1	-154.1	-10.1
COc1ccc(Br)cc1C(C[N+](=O)[O-])c1c(N)n(C)c(=O)n(C)c1=O (stereo not given)	22.5	-1.7	83.4*	-38.0	8.4
CC1CCN(c2nc(-c3cccnc3)nc3scc(-c4ccccc4)c23)CC1	-3.6	2.4	94.7*	-6.2	74.9*
O=c1c2c(-c3ccccc3)csc2ncn1/N=C/c1cccc([N+](=O)[O-])c1O	-8.0	3.2	12.5	-9.0	3.3
O=C(Nc1nccs1)c1sc2ccccc2c1Cl	?	13.8	40.4	-57.5	49.6*
CCOc1ccccc1/C=N/Nc1ccc(Cl)nn1	-20.1	-2.3	-12.7	33.2	1.2
SMILES	aSyn 5UTR inh	IEC-6 tox	CSC inhib	KLF5 inhibitor	SKKanGAS inh
Cc1ccc(-c2csc(NC(=O)CCCc3cccs3)n2)cc1	-17.2	6.8	nt	-17.7	-4.3
CC(C)c1ccc(-c2nc3ccccc3s2)cc1	98.5*	9.4	31.8	36.9	15.2
CC1CC(C)CN(S(=O)(=O)c2ccc(C(=O)N(C)Cc3ccccc3)cc2)C1 (stereo not given)	nt	nt	-10.7	nt	nt
O=C(CSc1nc(-c2ccco2)cc(C(F)(F)F)n1)Nc1ccccc1C(F)(F)F	-5.0	2.5	75.0*	7.9	1.6
C=CCn1c(=O)c2c(nc(-n3nc(C)cc3C)n2C)n(C)c1=O	-2.4	-6.6	-11.9	-41.8	5.6
CC1=Nc2cc(C(=O)O)ccc2Sc2ccc(Br)cc21	nt	-2.0	8.6	1.4	nt
C/C=C\C(=O)Nc1cccc(C2=NOC3(C2)C[C@H](C(N)=O)N(C(=O)Cc2ccc([N+](=O)[O-])cc2)C3)c1 (stereo not given in full)	13.4	nt	-2.2	nt	-5.0
CC(=O)CSc1nnc(-c2ccc3c(c2)OCO3)o1	-15.2	-7.7	13.1	-67.5	-6.5
O=C(Nc1ccc2c(c1)OCO2)c1cc(-c2ccc(O)cc2)on1	-158.5	5.5	101.2*	-79.9	0.1
Cc1ccc2c(c1)C(=O)CC1(CCC(C(C)(C)C)CC1)O2 (stereo not given)	17.4	nt	-2.3	nt	68.3*
N#Cc1ccccc1NC(=O)CSc1nnc(-c2ccncc2)o1	-4.6	0.3	5.6	-14.1	-8.1
Cc1cccc(NC(=O)c2c(O)c3ccccc3n(C)c2=O)c1	-141.5	0.0	-11.8	-64.8	-3.2
COc1cc(C(=O)NNC(=S)NC(=O)c2ccccc2C)cc(OC)c1OC	-3.2	-0.4	12.7	11.1	59.9*
CC(C)Cc1csc(NC(=O)c2ccc(Br)cc2)c1C(=O)O	-9.4	-1.2	33.4	1.4	69.7*
Cc1ccc(-n2c(O)c(C=Nc3ccccc3-c3n[nH]c(=S)[nH]c3=O)c3ccccc3c2=O)c(C)c1	7.6	-5.0	12.4	-5.8	72.6*
CCc1ccccc1NC(=O)CNC(=O)c1ccccc1OCc1c(C)noc1C	3.9	nt	-8.0	nt	25.2
Cc1ccccc1C(=O)Nc1nnc(-c2ccco2)s1	65.1*	-1.9	1.1	-136.9	-4.8
S=C1NC2CCCCC2N1 (stereo not given)	17.0	2.9	-4.2	-18.0	3.7
COc1ccc(O)c(/C=N/NC(=O)c2c(C)nnn2-c2nonc2N)c1	64.1*	3.6	nt	-16.1	5.3
c1ccc(C[n+]2c(-c3ccccc3)csc2Nc2ccccc2)cc1	-40.1	4.4	83.2*	-27.3	1.4
O=S(=O)(NCc1ccco1)c1ccccc1Br	10.7	nt	-8.5	nt	1.6
Cc1ccsc1/C=N/NC(=O)C(N)=O	-56.8	-3.4	-4.8	-35.5	-1.9
O=C(N/N=C/c1ccc([N+](=O)[O-])o1)c1ccc2c(c1)OCO2	93.6*	0.7	-13.4	-16.8	3.5
CCOc1ccc(-c2cc(CCCC(=O)Nc3cc(OC)ccc3OC)no2)cc1	82.6*	3.9	-5.5	-11.9	-0.3
C=C1CCc2c([nH]c3ccc(OCC(C)C)cc23)C1=O	-2.2	13.0	86.7*	-32.1	-4.1
Cc1ncsc1C(=O)Nc1nc2c(s1)CCCC2	-158.6	0.7	44.6	-113.8	23.8
CNc1nc(SCc2ccccc2Cl)nc2c1CCCC2	23.4	-4.0	78.9*	34.6	34.0
Cc1ccc(C(=O)NCCc2cccs2)cc1	73.2*	-2.9	-2.0	39.5	4.5

Assay outcomes from PubChem.
